A selection: hits, their analogues and other compounds. The true share with any hit is near 3.3%.
BRCT PPI red – disrupts BRCA1 BRCT binding to phosphoprotein, red fluorophore readout | BRCT-phosphopeptide binding, red fluorescence polarization | Potency, µM (top dose mostly 76.9 µM), most hits filed as inhibitors | 75,000 tested, 0.03% active | AID 892
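Fluorescence polarization: 100 nM His-tagged BRCA1 BRCT with 100 nM TAMRA-labelled phospho-BACH1 decapeptide, phosphate buffer pH 7.3 with 150 mM NaCl, DTT, 0.01% Tween 20; 12 min RT. Binding inhibition seen as FP decrease.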
BRCT PPI green – blocks human BRCA1 BRCT binding to phosphopeptide, green readout; P38398; Potency, µM (titrated, usually from 76.9 µM), usual class: inhibitors; 75,000 tested, 0.05% active; BRCA1 BRCT-phosphopeptide binding, green fluorescence polarization
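Compounds were incubated for 12 min at room temperature with a complex of 100 nM fluorescein-tagged pBACH1 decapeptide and 250 nM His-tagged BRCT protein. Buffer was phosphate pH 7.3 with EDTA, DTT and Tween 20. Disruption of binding lowers the polarization signal.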
YjeE inh – YjeE (TsaE) inhibition, E. coli; P0AF67; purified YjeE enzyme, qHTS inhibition assay; Potency, µM; 71,000 tested, 0.05% active
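Fluorescence polarization of a BODIPY Texas Red–ADP probe (2 uM) bound to purified YjeE (10 uM) was read after 15 min room-temperature incubation with compounds. Loss of polarization marks inhibitors; ADP serves as titrated control.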
ALOX15 inhib – 15-hLO (ALOX15) enzyme inhibition; purified 15hLO-1, xylenol orange hydroperoxide absorbance; Potency, µM (doses to about 57.1 µM), most hits filed as inhibitors; 74,000 tested, 1.4% active; P16050; also: nearly all actives have a fitted effect of over 55% in size
Target sequence (P16050 whole entry, looked up): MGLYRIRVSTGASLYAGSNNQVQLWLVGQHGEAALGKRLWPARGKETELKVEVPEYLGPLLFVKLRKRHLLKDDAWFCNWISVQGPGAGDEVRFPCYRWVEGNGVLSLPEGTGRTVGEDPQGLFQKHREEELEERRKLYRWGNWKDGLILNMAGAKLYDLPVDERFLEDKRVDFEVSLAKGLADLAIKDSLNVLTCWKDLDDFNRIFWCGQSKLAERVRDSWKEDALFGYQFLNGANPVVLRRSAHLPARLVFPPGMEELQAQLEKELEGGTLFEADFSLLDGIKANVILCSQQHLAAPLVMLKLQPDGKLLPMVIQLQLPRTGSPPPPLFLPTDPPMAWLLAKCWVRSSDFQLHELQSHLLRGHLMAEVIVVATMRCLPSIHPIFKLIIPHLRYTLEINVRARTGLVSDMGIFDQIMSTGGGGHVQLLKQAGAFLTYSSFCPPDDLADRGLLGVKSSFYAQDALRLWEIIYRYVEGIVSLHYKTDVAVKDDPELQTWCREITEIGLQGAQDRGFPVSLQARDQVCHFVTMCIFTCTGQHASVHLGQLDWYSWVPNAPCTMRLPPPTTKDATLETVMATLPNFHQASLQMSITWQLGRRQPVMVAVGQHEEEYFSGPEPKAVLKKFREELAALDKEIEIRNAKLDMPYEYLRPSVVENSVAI
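Compounds were preincubated 15 min at room temperature with 40 nM purified human enzyme (25 mM Hepes pH 7.5, 0.01% Triton X-100); 50 uM arachidonic acid reacted 6 min. Fe-xylenol orange detection, 30 min, absorbance ratio 573/405 nm.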
Tau filament bind – binds recombinant human tau filaments | recombinant tau filaments, thioflavin S fluorescence, 15 h; filaments grown with octadecylsulfate alongside compound | Potency, µM (series often up to 57.1 µM) | 71,000 tested, 2% active;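 also: actives lower thioflavin S fluorescence by blocking filaments or displacing dye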
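ThS-based fibril read: tau 1 uM final, inducer ODS 30 uM final, 37 C for 15 h, ex 450/em 510 nm.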
Pol III holo inh – DNA polymerase III holoenzyme inhibition | reconstituted DNA polymerase III holoenzyme replication, biochemical | Potency, µM (top dose mostly 57.1 µM) | 71,000 tested, 0.25% active | AID 603
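Reconstituted *E. coli* holoenzyme (0.35 nM Pol III, 1 nM beta, 154 nM SSB, 2 nM primase) was preincubated with compound for 15 min at RT. Synthesis on 1.4 nM ssM13Gori ran 35 min, then was stopped with PicoGreen/EDTA and read as dsDNA fluorescence.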
Of the large screens only hits and unclear results are named; the others gave an inactive call; ! = not confirmed by another sample. Calls follow the shape of the dose curve; as a rule, active = well fitted curve in the direction sought with a large enough effect; inconclusive = small, poorly fitted or top-dose-only effect, or another doubt; inactive = no such curve, though single readings can be large; an effect the other way counts as inactive or inconclusive.

c1ccc2c(c1)nnn2CN1CCOCC1	none
O=C(CSCc1nc2ccccc2[nH]1)N1CCN(c2cccc(Cl)c2)CC1	none
C[N+]1(C)C[C@@H](O)C[C@@H]1C(=O)[O-]	none
CC(C)C[C@@H](CC(=O)N[C@H](CC(=O)N[C@@H]1CCNC[C@H]1C(=O)N[C@H](CC(=O)N[C@@H](CCC(=O)O)CC(=O)O)Cc1ccccc1)C(C)C)NC(=O)[C@@H]1CNCC[C@H]1N	none (no result: BRCT PPI red, BRCT PPI green, ALOX15 inhib)
CN(Cc1ccco1)c1nc(-c2ccoc2)nc2ccccc12	ALOX15 inhib 13µM
O.O.O.O.O.O.O.O=S(=O)([O-])[O-].[Co+2]	YjeE inh inconclusive, Tau filament bind 3.2µM
O=C(Cn1nnc2c(cnn2-c2ccc(F)cc2)c1=O)OC1CCCCC1	Tau filament bind 20µM
CC(=O)c1cccc(NC(=O)Nc2c(C)nn(C)c2C)c1	none
Nc1ccc(N=Nc2ccccc2)c(N)c1	Tau filament bind 1.6µM
O=C(O)c1cnc2ccccc2n1	ALOX15 inhib 20µM
C=CCC1C=CC(Oc2ccc(F)cc2C)C(CO)O1 (stereo unspecified)	none (no result: YjeE inh, Tau filament bind, Pol III holo inh)
COc1ccc2c(c1)Cc1sc(NC(=O)c3cccs3)nc1-2	ALOX15 inhib 32µM, Tau filament bind 25µM
S=C(c1ccc(-c2ccc(Cl)c(Cl)c2)o1)N1CCOCC1	ALOX15 inhib inconclusive, Tau filament bind 10µM
Cc1nc(N2CCOCC2)c2nc(-c3ccccc3)n(CCN(C)C)c2n1	ALOX15 inhib 13µM
COc1ccc(-c2cc([C@H](O)[C@@H]3CCCCN3)c3ccccc3n2)cc1	none
O=c1c(-c2cc(F)cc(F)c2)nc2cncnc2n1Cc1ccccc1Cl	Tau filament bind inconclusive
O=S(=O)(c1ccc2nc(-c3ccco3)c(-c3ccco3)nc2c1)N1CCOCC1	ALOX15 inhib 2.5µM, Pol III holo inh inconclusive
Cc1cc(N)c2ccccc2[n+]1CCCCCCCCCC[n+]1c(C)cc(N)c2ccccc21	YjeE inh inconclusive, ALOX15 inhib inconclusive, Pol III holo inh 16µM!
Cc1ccc2c(c1)CCCN2C(=O)Nc1ccc2c(c1)OCO2	ALOX15 inhib 20µM, Tau filament bind inconclusive
O=C(c1cc2nc(-c3ccco3)cc(C(F)(F)F)n2n1)N1CCN(c2ccccn2)CC1	Tau filament bind 25µM
O=C(O)C[C@H]1OCC=C2C[N@@+]3([O-])CC[C@]45c6ccccc6N[C@@H]4[C@@H]1[C@H]2C[C@H]53	none
COc1cc(OC)c(C2N(c3ccc(Cl)cc3)C(=O)C3CCCN32)cc1OC (stereo unspecified)	Tau filament bind 20µM
O=C1C=CC2=C3c4cc(O)c(O)cc4C[C@]3(O)COC2=C1	none (no result: YjeE inh, Tau filament bind, Pol III holo inh)
CN(C(=O)c1cc2nc(-c3ccco3)cc(C(F)(F)F)n2n1)C1CCCCC1	ALOX15 inhib 10µM (no result: YjeE inh, Tau filament bind, Pol III holo inh)
CCOC(=O)c1cnn2c(C(F)(F)F)cc(-c3ccco3)nc12	none
Cc1ccc(C)c(S(=O)(=O)C(C#N)c2nc3ccccc3nc2N2CCOCC2)c1 (stereo unspecified)	none
S[C@@H]1CCCN(Cc2ccccc2)C1	none
COc1ccc2nc(Nc3ccc4c(c3)OCO4)sc2c1	Tau filament bind 13µM
COc1cccc(NC(=O)CSc2nnc(-c3cc(-c4ccccn4)nc4ccccc34)o2)c1	Tau filament bind 25µM
O=c1c(-c2cccc(F)c2)nc2cncnc2n1Cc1ccc(F)cc1	none
COc1ccc(N2Cc3cccc(C(=O)O)c3C2=O)cc1	Pol III holo inh 16µM
CCOc1ccc(N2C(=O)CC(/C=C3/N(C)c4ccccc4C3(C)C)C2=O)cc1 (stereo unspecified)	Tau filament bind 25µM
CCOC(=O)c1cccc(NC(=O)c2cnc3ccccc3n2)c1	Tau filament bind 25µM
c1csc(CNc2nc(-c3ccoc3)nc3ccccc23)c1	ALOX15 inhib inconclusive, Tau filament bind 25µM
CC(C)C(=O)N[C@@H]1CCCN1C(=O)/C=C\c1ccccc1	none (no result: YjeE inh, Tau filament bind, Pol III holo inh)
CCCCSc1nnc(-c2cc(Br)ccc2N)c(=O)[nH]1	Tau filament bind 20µM
CCN(CC)CCNC(=O)Cc1nn(CC)c(=O)c2ccccc12	none
CCOC(=O)c1cc(C#N)c(N)nc1C	none
COc1cccc(NC(=O)Nc2cccs2)c1	ALOX15 inhib 20µM
COc1ccccc1N1CCN(CCCCNS(=O)(=O)c2cccc3c(N(C)C)cccc23)CC1	none
CC1=C(C(=O)OCc2ccccc2)C(c2ccc(C3CCCCC3)cc2)NC(=O)N1CCCCCC(=O)O (stereo unspecified)	none
COC(=O)NC(c1ccc(Cl)cc1)C(C(C)=O)C(=O)OC (stereo unspecified)	none (no result: YjeE inh, Tau filament bind, Pol III holo inh)
Nc1nc(-c2ccccc2)cc(-c2ccccc2O)n1	none
N#CC(c1nc2ccccc2nc1N1CCCC1)S(=O)(=O)c1ccccc1 (stereo unspecified)	ALOX15 inhib inconclusive (no result: YjeE inh, Tau filament bind, Pol III holo inh)
CC1=C(/C=C/C(C)=C/C=C/C(C)=C/C=C/C=C(C)/C=C/C=C(C)/C=C/C(=O)[C@]2(C)CC(O)CC2(C)C)C(C)(C)CC(O)C1 (stereo partly specified)	ALOX15 inhib 3.2µM (no result: YjeE inh, Tau filament bind, Pol III holo inh)
COc1cc2cc3c4cc(OC)c(OC)cc4cc[n+]3c(C)c2cc1OC	Pol III holo inh 13µM
CO/N=C(/C)CCC(=O)OC[C@@H]1O[C@H](C#Cc2ccccc2)C=C[C@@H]1Oc1ccc(C)cc1	none (no result: YjeE inh, Tau filament bind, Pol III holo inh)
COC(=O)C1C(C)OC(=O)NC1c1ccccc1 (stereo unspecified)	none (no result: YjeE inh, Tau filament bind, Pol III holo inh)
CCCn1c(-c2ccc(F)cc2)nc2c(NC3CCN(Cc4ccccc4)CC3)nc(C)nc21	ALOX15 inhib 20µM
C=Cc1c(C)/c2[n-]/c1=C\c1[n-]c(c(CC)c1C)/C=c1\[n-]c3c(c1C)C(=O)C(C(=O)[O-])C=3c1[n-]c(c(C)c1CCC(=O)[O-])\C=2.[Cu].[Na+].[Na+] (stereo unspecified)	BRCT PPI red inconclusive, ALOX15 inhib 6.3µM (no result: YjeE inh, Tau filament bind, Pol III holo inh)
O=C(O)C(=Cc1ccc(-c2ccccc2)cc1)C(=O)O	none
COc1ccc(-c2nc(C(N)=O)c3[nH]c(=O)n(-c4cccc(Cl)c4)c3n2)cc1OC	none
Cc1cc(NO)nc(-c2ccc(Br)cc2)n1	ALOX15 inhib 16µM
CN1CCC[C@H](C(=O)OCC(=O)[C@]2(O)CC[C@@H]3[C@H]4CCC5=CC(=O)CC[C@@]5(C)[C@H]4[C@@H](O)C[C@]32C)C1	none
N#Cc1c(-c2ccco2)c2c([nH]c1=S)CCCC2	ALOX15 inhib 16µM, Tau filament bind 32µM

Compound activity as filed in PubChem.
